Reference: ChEMBL document CHEMBL3988442, “University of Dundee, Small-Polar-MMV Screening Library” (2021)
For some assays here: Measured potencies and affinities stand elsewhere.

How the values were obtained:
Parameters in all cases: scale not given: direction of the effect not stated beside the values
[1] = target: Protein translocase subunit SecA (Escherichia coli (strain K12)) (UniProt P10408); experiment: Assay to Identify E. coli SecA ATPase Inhibitors; type: functional; settings: 30 µM
[2] = target: T1, Ubiquitin-activating enzyme e1, putative (Leishmania donovani (strain BPK282A1)) (UniProt E9BSI1); experiment: Leishmania donovani Ubiquitin Activating Enzyme (LdE1); type: functional; settings: 30 µM
T1 sequence (whole entry): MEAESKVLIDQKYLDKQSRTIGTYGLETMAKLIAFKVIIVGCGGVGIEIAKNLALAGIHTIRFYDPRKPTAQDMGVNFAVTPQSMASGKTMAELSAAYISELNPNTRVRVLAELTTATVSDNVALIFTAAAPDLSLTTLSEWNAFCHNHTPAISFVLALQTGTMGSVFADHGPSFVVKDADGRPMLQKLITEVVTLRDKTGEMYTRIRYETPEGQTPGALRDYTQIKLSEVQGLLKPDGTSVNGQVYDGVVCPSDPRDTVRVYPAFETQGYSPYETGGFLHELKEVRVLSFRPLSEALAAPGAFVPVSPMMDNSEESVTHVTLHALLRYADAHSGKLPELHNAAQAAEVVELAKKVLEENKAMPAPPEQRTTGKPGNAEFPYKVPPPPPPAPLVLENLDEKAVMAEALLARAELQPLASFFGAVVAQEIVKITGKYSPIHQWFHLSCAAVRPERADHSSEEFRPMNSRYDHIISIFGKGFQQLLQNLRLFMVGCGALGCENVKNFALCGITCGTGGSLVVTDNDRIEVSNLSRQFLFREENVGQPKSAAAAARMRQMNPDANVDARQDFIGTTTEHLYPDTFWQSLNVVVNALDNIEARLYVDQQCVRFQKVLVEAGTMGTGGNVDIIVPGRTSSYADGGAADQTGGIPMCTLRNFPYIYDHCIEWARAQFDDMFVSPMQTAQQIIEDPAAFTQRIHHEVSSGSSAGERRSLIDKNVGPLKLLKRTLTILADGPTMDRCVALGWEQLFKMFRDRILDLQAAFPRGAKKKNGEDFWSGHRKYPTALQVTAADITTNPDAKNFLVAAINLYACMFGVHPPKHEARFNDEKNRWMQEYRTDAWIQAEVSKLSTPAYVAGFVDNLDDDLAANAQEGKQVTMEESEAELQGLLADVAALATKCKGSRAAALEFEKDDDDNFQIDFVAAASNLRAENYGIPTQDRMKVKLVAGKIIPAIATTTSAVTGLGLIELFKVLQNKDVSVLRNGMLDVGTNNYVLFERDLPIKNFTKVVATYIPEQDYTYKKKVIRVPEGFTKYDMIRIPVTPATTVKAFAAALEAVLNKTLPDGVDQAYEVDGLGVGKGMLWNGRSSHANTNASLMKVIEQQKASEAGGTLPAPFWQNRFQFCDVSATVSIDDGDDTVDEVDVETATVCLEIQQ

[3] = target: AMP-activated protein kinase, AMPK (Homo sapiens) (UniProt P54646+O43741+P54619+Q9UGJ0+Q9Y478+Q13131+Q9UGI9); experiment: AMP-dependent Kinase enzyme assay. An in vitro enzyme assay that detects ADP turnover that is directly proportional to AMPK activity. This uses naive AMPK that is activated during the assay with MK-8722; type: functional; settings: 30 µM
[4] = target: Sialic acid-binding Ig-like lectin 9 (Homo sapiens) (UniProt Q9Y336); experiment: Hs-Siglec9 ALPHAscreen SOP 20170721; settings: 10 µM
Chain of Sialic acid-binding Ig-like lectin 9 (Homo sapiens) (Q9Y336 whole entry): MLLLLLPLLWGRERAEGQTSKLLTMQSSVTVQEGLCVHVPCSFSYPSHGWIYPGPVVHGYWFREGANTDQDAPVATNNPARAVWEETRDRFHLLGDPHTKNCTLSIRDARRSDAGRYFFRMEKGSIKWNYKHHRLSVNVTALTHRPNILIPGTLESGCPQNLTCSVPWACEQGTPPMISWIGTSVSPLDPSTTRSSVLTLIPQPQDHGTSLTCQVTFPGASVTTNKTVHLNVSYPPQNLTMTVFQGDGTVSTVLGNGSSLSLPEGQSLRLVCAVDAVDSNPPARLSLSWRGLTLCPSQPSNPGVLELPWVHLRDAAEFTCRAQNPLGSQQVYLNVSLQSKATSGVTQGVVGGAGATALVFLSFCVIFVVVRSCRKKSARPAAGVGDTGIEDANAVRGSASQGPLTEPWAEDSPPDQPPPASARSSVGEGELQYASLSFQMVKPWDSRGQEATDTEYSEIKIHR

Trypanosoma cruzi = experiment: Trypanosoma cruzi phosphomannomutase and mannose-1-phosphate guanylyltransferase assay; type: functional; settings: 10 µM
[5] = target: T2, Arginase-2, mitochondrial (Homo sapiens) (UniProt P78540); experiment: in vitro enzyme assay to detect the production of urea directly proportional to the activity of Arginase II; type: functional; settings: 33.3 µM; also: in the data most compounds retested in dose-response had high values
T2 sequence (whole entry): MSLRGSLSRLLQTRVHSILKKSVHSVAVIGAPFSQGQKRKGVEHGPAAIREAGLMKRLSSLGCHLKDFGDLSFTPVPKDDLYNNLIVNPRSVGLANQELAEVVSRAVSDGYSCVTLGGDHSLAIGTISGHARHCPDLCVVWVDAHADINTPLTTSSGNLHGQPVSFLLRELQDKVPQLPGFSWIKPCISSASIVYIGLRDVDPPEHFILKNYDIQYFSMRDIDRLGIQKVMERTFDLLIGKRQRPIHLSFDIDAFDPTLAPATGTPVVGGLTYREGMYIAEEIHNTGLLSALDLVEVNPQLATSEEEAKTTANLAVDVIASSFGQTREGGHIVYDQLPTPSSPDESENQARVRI

[6] = target: T3, Proteasome subunit beta (Trypanosoma cruzi) (UniProt O96673); experiment: Trypanosoma cruzi proteasome chymotrypsin-like activity (TcProtChymo) assay.; also: in the data most compounds retested in dose-response had high values; type: functional; settings: 9.37 µM
T3 sequence (whole entry): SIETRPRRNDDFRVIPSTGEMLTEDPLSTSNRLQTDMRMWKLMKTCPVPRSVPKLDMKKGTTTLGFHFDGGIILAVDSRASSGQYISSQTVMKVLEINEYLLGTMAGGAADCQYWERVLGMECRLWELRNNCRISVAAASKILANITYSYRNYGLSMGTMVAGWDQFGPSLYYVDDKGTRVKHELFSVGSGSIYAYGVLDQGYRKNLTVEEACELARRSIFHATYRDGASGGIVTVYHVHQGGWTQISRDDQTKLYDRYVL

Homo sapiens = organism: Homo sapiens; experiment: To identify inhibition of the IFN signalling (Jak-Stat) pathway via expression of an eGFP reporter gene under the control of an IFN-stimulated response element (ISRE) containing MxA promoter.; type: functional; settings: 30 µM
[7] = target: T4, Tyrosyl-tRNA synthetase, putative (Trypanosoma cruzi (strain CL Brener)) (UniProt Q4DSP6); experiment: Trypanosoma cruzi tyrosyl tRNA synthetase (TcYRS) _High Tyrosine SOP; type: functional; settings: 30 µM; also: in the data most compounds retested in dose-response had high values
T4 sequence (whole entry): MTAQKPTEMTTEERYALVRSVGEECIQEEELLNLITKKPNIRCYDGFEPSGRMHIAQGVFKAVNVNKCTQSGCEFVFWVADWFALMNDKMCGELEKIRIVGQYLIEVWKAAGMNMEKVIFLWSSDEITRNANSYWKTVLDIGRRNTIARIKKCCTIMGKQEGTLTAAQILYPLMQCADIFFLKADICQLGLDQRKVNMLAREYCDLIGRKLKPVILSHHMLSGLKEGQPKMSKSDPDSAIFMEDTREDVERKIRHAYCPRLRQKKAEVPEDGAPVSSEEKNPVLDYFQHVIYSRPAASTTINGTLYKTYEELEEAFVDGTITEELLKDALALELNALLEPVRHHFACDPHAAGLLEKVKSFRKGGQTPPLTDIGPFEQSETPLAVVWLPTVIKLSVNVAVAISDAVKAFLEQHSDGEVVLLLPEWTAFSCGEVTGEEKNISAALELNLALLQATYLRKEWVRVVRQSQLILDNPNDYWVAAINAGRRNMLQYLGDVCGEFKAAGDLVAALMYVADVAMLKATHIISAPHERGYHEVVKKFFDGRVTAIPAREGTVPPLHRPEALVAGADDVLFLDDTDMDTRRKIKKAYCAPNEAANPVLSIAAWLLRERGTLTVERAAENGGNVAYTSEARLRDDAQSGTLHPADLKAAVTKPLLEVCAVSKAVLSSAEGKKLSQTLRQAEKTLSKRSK

[8] = target: T4, Tyrosyl-tRNA synthetase, putative (Trypanosoma cruzi (strain CL Brener)); experiment: Trypanosoma cruzi tyrosyl tRNA synthetase (TcYRS) SOP; type: functional; settings: 30 µM
[9] = target: Chromo domain-containing protein 1 (Saccharomyces cerevisiae (strain ATCC 204508 / S288c) (Baker's yeast)) (UniProt P32657); experiment: ScCHD-1 Enzyme Inhibition Assay; type: functional; settings: 30 µM; also: in the data most compounds retested in dose-response had high values
Chain of Chromo domain-containing protein 1 (Saccharomyces cerevisiae (strain ATCC 204508 / S288c) (Baker's yeast)) (P32657 whole entry, the tested form may be a part): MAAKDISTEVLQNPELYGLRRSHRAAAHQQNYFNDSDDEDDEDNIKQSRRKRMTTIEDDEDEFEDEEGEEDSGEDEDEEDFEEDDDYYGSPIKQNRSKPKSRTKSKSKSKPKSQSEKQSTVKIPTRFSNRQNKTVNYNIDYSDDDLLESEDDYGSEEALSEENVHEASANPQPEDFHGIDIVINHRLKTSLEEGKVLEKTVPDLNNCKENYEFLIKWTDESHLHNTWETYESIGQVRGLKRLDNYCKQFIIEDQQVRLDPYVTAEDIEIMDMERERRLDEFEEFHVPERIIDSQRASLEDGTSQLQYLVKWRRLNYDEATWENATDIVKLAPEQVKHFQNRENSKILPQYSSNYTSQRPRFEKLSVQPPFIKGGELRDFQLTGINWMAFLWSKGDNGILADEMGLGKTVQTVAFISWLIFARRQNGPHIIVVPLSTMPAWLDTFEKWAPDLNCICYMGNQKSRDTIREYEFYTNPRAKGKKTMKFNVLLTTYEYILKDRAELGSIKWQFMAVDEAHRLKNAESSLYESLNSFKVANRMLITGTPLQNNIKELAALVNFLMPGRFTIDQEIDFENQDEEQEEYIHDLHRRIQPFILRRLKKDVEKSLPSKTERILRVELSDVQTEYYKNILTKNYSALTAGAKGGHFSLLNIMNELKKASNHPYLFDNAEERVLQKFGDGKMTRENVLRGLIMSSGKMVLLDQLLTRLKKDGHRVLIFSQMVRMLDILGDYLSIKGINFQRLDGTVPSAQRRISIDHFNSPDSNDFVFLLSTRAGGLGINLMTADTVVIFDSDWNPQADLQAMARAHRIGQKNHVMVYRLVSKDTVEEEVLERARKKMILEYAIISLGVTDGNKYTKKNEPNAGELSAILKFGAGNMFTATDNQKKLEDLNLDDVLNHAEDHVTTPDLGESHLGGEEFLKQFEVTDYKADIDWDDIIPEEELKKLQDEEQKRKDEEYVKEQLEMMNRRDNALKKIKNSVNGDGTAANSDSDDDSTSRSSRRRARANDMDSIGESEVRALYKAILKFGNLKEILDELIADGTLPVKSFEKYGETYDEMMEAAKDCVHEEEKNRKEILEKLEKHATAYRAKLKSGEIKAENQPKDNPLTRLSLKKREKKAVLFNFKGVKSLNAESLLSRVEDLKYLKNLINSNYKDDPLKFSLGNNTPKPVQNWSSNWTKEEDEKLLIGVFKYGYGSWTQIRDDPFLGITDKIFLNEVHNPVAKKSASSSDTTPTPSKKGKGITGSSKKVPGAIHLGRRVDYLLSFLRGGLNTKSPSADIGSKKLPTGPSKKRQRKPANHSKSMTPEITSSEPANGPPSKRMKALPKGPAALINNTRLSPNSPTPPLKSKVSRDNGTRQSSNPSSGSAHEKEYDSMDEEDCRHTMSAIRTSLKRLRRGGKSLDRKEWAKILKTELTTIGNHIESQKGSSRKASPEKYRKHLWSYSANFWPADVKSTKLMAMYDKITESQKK

Chain of Protein translocase subunit SecA (Escherichia coli (strain K12)) (P10408 whole entry): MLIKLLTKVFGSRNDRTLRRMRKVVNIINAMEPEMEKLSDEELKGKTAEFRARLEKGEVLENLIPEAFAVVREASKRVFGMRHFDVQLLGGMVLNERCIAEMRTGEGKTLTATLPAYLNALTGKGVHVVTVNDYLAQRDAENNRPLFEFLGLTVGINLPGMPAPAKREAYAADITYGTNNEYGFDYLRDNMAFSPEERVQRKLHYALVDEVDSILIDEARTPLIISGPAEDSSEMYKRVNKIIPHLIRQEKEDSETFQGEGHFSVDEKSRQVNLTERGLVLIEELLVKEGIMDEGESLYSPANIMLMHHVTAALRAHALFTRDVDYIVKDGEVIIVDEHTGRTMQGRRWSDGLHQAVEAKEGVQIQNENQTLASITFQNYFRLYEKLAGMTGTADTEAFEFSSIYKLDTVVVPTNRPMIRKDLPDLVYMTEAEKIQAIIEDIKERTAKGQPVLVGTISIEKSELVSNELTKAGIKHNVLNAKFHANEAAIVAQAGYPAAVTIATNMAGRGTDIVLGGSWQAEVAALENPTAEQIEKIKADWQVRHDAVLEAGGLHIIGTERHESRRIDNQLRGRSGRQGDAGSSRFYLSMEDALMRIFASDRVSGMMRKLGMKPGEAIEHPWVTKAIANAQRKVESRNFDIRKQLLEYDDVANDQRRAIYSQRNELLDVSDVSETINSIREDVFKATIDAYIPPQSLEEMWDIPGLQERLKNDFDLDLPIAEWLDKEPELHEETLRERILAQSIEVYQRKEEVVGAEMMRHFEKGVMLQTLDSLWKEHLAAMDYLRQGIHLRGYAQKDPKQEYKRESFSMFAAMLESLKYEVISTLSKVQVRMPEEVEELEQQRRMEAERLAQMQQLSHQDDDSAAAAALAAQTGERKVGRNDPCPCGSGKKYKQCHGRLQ

SMILES | Percent Effect [1] [%] | Percent Effect [2] [%] | Percent Effect [3] [%] | Percent Effect [4] [%] | Percent Effect (Trypanosoma cruzi) [%] | Percent Effect [5] [%] | Percent Effect [6] [%] | Percent Effect (Homo sapiens) [%] | Percent Effect [7] [%] | Percent Effect [8] [%] | Percent Effect [9] [%]
Cn1c(Cn2cccn2)nnc1C1CCCN(c2ccncc2)C1 (stereo unspecified) | -2.64 | 2.7 | -4 | 11.4 | 3.86 | -1.43 | 17.6 | 11.9 | 6.88 | 19.5 | -1.63
Cc1cc(C)n(C2CN(CC(O)COc3ccc(F)cc3)C2)n1 (stereo unspecified) | -3.4 | -20.8 | 2.93 | 9.67 | -1.12 | 1.42 | -0.169 | -11.2 | 4.85 | -4.88 | -2.37
CC[C@@H]1N(CC2CC2)CCC[C@]12CCC(=O)N2CCOC | -3.03 | 8 | 5.19 | 4.35 | 0.772 | -53.9 | 5.47 | -8.94 | 5.21 | 0 | -4.58
c1cnc(N2CCCC(NCc3cccc4c3OCCO4)C2)nc1 (stereo unspecified) | -0.886 | -5.41 | -2.02 | -1.18 | 3.87 | -4.81 | 7.21 | 10.1 | 4.43 | 3.7 | -2.9
O=C(N[C@@H]1CCNC[C@H]1O)c1ccc(F)c(Cl)c1 | -3.79 | 5.41 | 0.871 | 3.76 | -3.09 | -1.43 | 1.21 | -2.61 | 3.7 | 9.76 | -2.77
CCS(=O)(=O)N1CCOC2(CCCN(c3ccc(C)nn3)C2)C1 (stereo unspecified) | -0.413 | 2.67 | 3.56 | 2.28 | -1.35 | -48.9 | 6.67 | -5.88 | -1.04 | -2.5 | 0.0361
Cc1cc(C(=O)N2C[C@@H]3COC[C@]3(c3nnc(C4CC4)o3)C2)on1 | -4.61 | 13.3 | -3.2 | -0.841 | 1.16 | -46.4 | 7.52 | -5.46 | -5.21 | 5 | -9
O=C(c1ccccn1)N1CCCC(c2nccn2Cc2ccncc2)C1 (stereo unspecified) | -1.27 | 2.74 | -0.242 | 0.902 | 2.94 | 0.909 | 19.7 | 3.55 | 10.8 | 10 | -14
CC1CN(C)c2ccccc2CN1C(=O)c1ccncc1 (stereo unspecified) | -2.73 | 13.7 | 4.78 | 21.6 | 3.53 | 32.3 | 8.87 | 1.93 | 2.15 | 5 | -3
CN(C)CC1CSCCCN1C(=O)c1ccc(=O)[nH]c1 (stereo unspecified) | -6.61 | 2.6 | 6.1 | 5.73 | -5.82 | 0.645 | 7.66 | 0.342 | -1.06 | 3.85 | -3.68
Cc1cc(CN2CCN(C(=O)Nc3cccnc3)CC2)on1 | -2.38 | 15.8 | -3.05 | 8.98 | -2.63 | 4.6 | 4.51 | -11.1 | 6.37 | 17.1 | -2.69
Cc1[nH]c(=O)[nH]c(=O)c1CN1CCCC(CCc2c(F)cccc2F)C1 (stereo unspecified) | -0.639 | 8.11 | -5.43 | 13.8 | 1.16 | 1.91 | 9.14 | 5.92 | 3.7 | -9.76 | -1.15
COCCN1CCC(NCc2ccc(C#N)cc2)C1 (stereo unspecified) | -8.38 | 0 | -5.29 | 8.39 | 9.55 | 4.98 | 1.86 | 2.29 | 8.74 | 21.9 | -10.6
CCc1ccc(OCC(O)CN2CCN(S(C)(=O)=O)CC2)cc1 (stereo unspecified) | -7.02 | 7.79 | 3.94 | -12.9 | -6.56 | -3.58 | 3.96 | 16 | 0.952 | 2.35 | -21.6
CC(=O)NCC(=O)N1CC[C@H](OCC2CC2)[C@@H]1Cc1cccnc1 | -0.669 | 5.33 | -3.45 | 5.96 | -2.51 | -50 | 5.47 | 1.5 | 1.04 | -47.5 | -0.336
CC(NC(=O)C1=NN(C)C(=O)CC1)c1ccc(Cl)cc1Cl (stereo unspecified) | -2.53 | 16.4 | 8.07 | 9.9 | 2.74 | 8.64 | 11.9 | 16.3 | 2.15 | 20 | -7.04
